Common to all, as to assay: NCI-60 one-dose screen, 48 h (100 = growth as untreated, 0 = no growth, -100 = all killed)
What all share (conditions): 10 µM unless noted

Assay [1] concerns SK-MEL-2 melanoma.
Assay [2] relates to EKVX NSCLC.
The test system of assay [3] is SN12C renal.
The subject of assay [4] is UO-31 renal.
Assay [5] has as its system TK-10 renal.
The test system of assay [6] is A498 renal.
Assay [7] has as its system CCRF-CEM leukemia.
Assay [8] relates to SR leukemia.
Assay [9] deals with RPMI-8226 leukemia.
The subject of assay [10] is OVCAR-8 ovarian.
Assay [11] relates to OVCAR-5 ovarian.
In assay [12] the test system is OVCAR-4 ovarian.
In assay [13] the test system is SK-OV-3 ovarian.
The test system of assay [14] is IGROV1 ovarian.
Assay [15] deals with OVCAR-3 ovarian.
The test system of assay [16] is HS 578T breast.
Assay [17] concerns NCI/ADR-RES ovarian.
Assay [18] deals with MOLT-4 leukemia.

The panel holds about 83,000 compounds, 20% with a hit somewhere; the sample as a whole holds those more often.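 48-hour exposure, single concentration, 96-well plates; percent growth endpoint where 0 means no net growth. Active: below 10.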 Unmarked numbers belong to inactive results. Activity calls are given as the source filed them.

Take `Cc1cc(-c2ccccc2)cc(SC#N)[n+]1[O-]`: the growth in [1] is 49.1%; in assay [2], 26.2%; in assay [3], 51.7%; in assay [4], 40.4%; in [5], 55.9%; in assay [6] it was 67.7%. Moreover, the growth in [7] was 6.22% (active); in assay [8] it was 8.25% (active); in [9] it was 19.2%; in [10] it was 31.7%; in assay [11], 75.4%; in assay [12], 41.2%. Further, the growth in assay [13] is 45.1%; in assay [14], 35.3%; in [15] it was 39.6%; in assay [16], 80.1%; in assay [17], 19.7%.
`COc1cccc(CCC2CCCN(c3cc(C)nc(N)n3)C2)c1` (configuration not stated): the growth in assay [1] is 29.1%; in [2] it was 41.4%; in assay [3], 34.1%; in assay [4], 35.7%; in assay [5] it was 37.5%; in assay [6], -2.99% (active). Besides, the growth in assay [7] is 25.7%; in assay [18], 27.5%; in assay [8], 26.7%; in assay [9], 18.4%; in assay [11], 33.9%; in assay [12], 52.2%. Moreover, the growth in [13] was 40.5%; in [14], 31.3%; in assay [15], 11.4%; in assay [17], 6.21% (active).
`CC(C)N(CCOC(=O)Nc1ccccc1Cl)C(C)C`: the growth was 104% in [1]; 99.7% in assay [2]; 99.1% in assay [3]; 85.1% in assay [4]; 108% in assay [5]; 109% in assay [6]. In addition, the growth is 83.7% in [7]; 88.6% in [18]; 96% in assay [9]; 99.7% in [10]; 111% in assay [11]; 119% in [12]. The growth was 102% in [13]; 107% in assay [14]; 112% in assay [15]; 95.8% in assay [16]; 105% in [17].
As to `CCN(CC)c1ccc(Nc2ccc(CC(=O)c3ccccc3)cc2)cc1`, the growth was 81.7% in assay [1]; 76.4% in [2]; 95.3% in assay [3]; 71.5% in assay [4]; 107% in assay [5]; 99.7% in [6]. Moreover, the growth in assay [7] was 95.9%; in assay [18], 102%; in assay [8], 55.3%; in assay [9] it was 49.9%; in assay [10], 84.8%; in assay [11] it was 98.3%. The growth is 87.8% in assay [12]; 97.8% in [13]; 88.4% in [14]; 84.3% in assay [15]; 81.1% in assay [16]; 73.6% in [17].
For the compound `O=C(Nc1ccccc1Cl)OCCN1CCOCC1`, the growth in assay [1] was 96.7%; in assay [2], 104%; in assay [3], 98%; in [4], 92.4%; in assay [5], 92.8%; in [6], 129%. For the same compound, the growth in [7] was 86%; in assay [18] it was 92.3%; in assay [8], 103%; in assay [9] it was 101%; in assay [10], 107%; in [11], 110%. Further, the growth in [12] was 110%; in assay [13], 112%; in assay [14], 107%; in assay [15], 105%; in [16] it was 120%; in assay [17] it was 104%.
For the compound `COc1cc2c(cc1OC)-c1ccc3cc4c(cc3c1N(CCCn1ccnc1)C2)OCO4`, the growth in [1] is 37.7%; in [2] it was 98.2%; in assay [3], 18.1%; in [4] it was 80.8%; in assay [5], 91.3%; in assay [6], 85.2%. Further, the growth in assay [7] was 1.56% (active); in [18] it was 2.11% (active); in [9], 0.821% (active); in assay [10] it was 44.7%; in [11] it was 103%; in [12], 67.9%. Also, the growth in assay [13] is 20.7%; in assay [14], 38.3%; in assay [15] it was 33.5%; in [16], 91.5%; in assay [17], 94.4%.
In the case of `OC(CBr)c1ccnc2ccccc12` (configuration not stated), the growth in assay [1] was 93.3%; in assay [2], 103%; in [3], 99.6%; in assay [4], 83.4%; in [5], 89.4%; in assay [6], 102%. In addition, the growth is 76.8% in assay [7]; 93.8% in assay [18]; 98.7% in assay [8]; 87.4% in assay [9]; 98.2% in [10]; 106% in assay [11]. In addition, the growth in [12] was 110%; in [13] it was 105%; in assay [14], 102%; in assay [15] it was 106%; in assay [16], 99.6%; in assay [17], 101%.
Take `COc1cc2c(cc1OC)-c1ccc3cc4c(cc3c1N(CCN1CCCC1)C2)OCO4`: the growth in [1] was 57.9%; in assay [2], 36.3%; in assay [3], -29.9% (active); in [4] it was 32.7%; in assay [5], 34.2%; in assay [6], -2.77% (active). Besides, the growth in assay [7] is -5.95% (active); in [18], 2.96% (active); in assay [8], 1.64% (active); in assay [9] it was -36.2% (active); in assay [10] it was 6.81% (active); in [11], 30%. The growth is 33.8% in assay [12]; -13.5% (active) in assay [13]; 4.12% (active) in assay [14]; 15.3% in [15]; 16.2% in assay [16]; 60.7% in assay [17].
For `CCCCOC(=O)c1ccc(NC(=O)C(C)N2CCOCC2)cc1` (configuration not stated), the growth in [1] is 90.6%; in [2], 109%; in [3], 104%; in assay [4], 88.3%; in assay [5], 97.2%; in assay [6] it was 99.5%. Moreover, the growth in assay [7] was 72.4%; in [18], 94.9%; in assay [8] it was 98.1%; in assay [9], 88.1%; in [10], 95.6%; in assay [11], 112%. Besides, the growth is 124% in assay [12]; 109% in assay [13]; 103% in [14]; 102% in assay [15]; 99% in assay [16]; 101% in [17].

Values taken from PubChem BioAssay (NCI).
